Most compounds without a hit are left out; they make up all but 5.9% or so of the library.
S2 tox: reduces viability in counter-screen for ATXN expression inhibitors. hit rate 0.49% among 400,000. S2 cells (HEK-293 line with an ATXN2-luciferase reporter) viability, CellTiter-Fluor protease fluorescence, 24 h. Potency, µM (doses to about 56.7 µM), usual class: cytotoxic. AID 651635; further: nearly all actives have a fitted effect of over 40% in size
KB-V1 MDR tox: kills drug-selected multidrug resistant KB-V1 cells; KB-V1 MDR cells viability, CellTiter-Glo, 72 h; Potency, µM (doses to about 46.1 µM), usual class: cytotoxic; hit rate 3.4% among 400,000; further: nearly all actives have a fitted effect of over 60% in size
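qHTS viability screen in drug-selected KB-V1 MDR cells: 72 h compound treatment at 37 degrees C, ATP luminescence end point.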
ATXN2 expr inh: reduces ATXN2 reporter expression in HEK-293 cells; HEK-293 ATXN2-luciferase reporter, luminescence, 24 h; Potency, µM (titrated, usually from 57 µM), actives largely listed as inhibitors; hit rate 0.72% among 360,000; AID 1745845; further: nearly all actives have a fitted effect of over 55% in size
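qHTS (up to 57 uM final) was run with 24 h compound exposure of reporter cells at 37 °C. Each well was multiplexed: SteadyGlo luminescence measured ATXN2-luciferase expression after a fluorogenic Gly-Phe-AFC viability readout (25 uM final).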
KB-3-1 cytotox: KB-3-1 parental cell cytotoxicity; KB-3-1 viability, CellTiter-Glo ATP luminescence, 72 h; Potency, µM (top dose mostly 46.1 µM), most hits filed as cytotoxic; hit rate 1.4% among 400,000; further: nearly all actives have a fitted effect of over 60% in size
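Cytotoxicity measured as CellTiter-Glo luminescence after 72 h at 37 C. Compound titrations were pinned onto drug-naive KB-3-1 parental adenocarcinoma cells grown in DMEM with 10% FBS, and normalized data fitted to concentration-response curves.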
TGFb SMAD3 inh: inhibitors of TGF-b signaling; HepG2 CAGA-GFP TGF-b/SMAD3 reporter, GFP fluorescence, 18 h; TGF-beta stimulated, 500 pg/mL final; Potency, µM (doses to about 46.1 µM), usual class: inhibitors; hit rate 1.2% among 410,000; further: nearly all actives have a fitted effect of over 65% in size
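Smad-responsive CAGA-GFP expression was quantified in HEPG2 cells exposed to compounds and 500 pg/mL final TGF-beta for 18 h at 37 degrees C; unstimulated wells defined full inhibition.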
HepG2 tox: HepG2 cytotoxicity, counter-screen for TGF-b inhibitors; Potency, µM (titrated, usually from 46.1 µM), actives largely listed as cytotoxic; HepG2 CAGA-GFP viability, ATP luminescence, 18 h; hit rate 0.76% among 410,000
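HepG2 CAGA-GFP cells (1000/well, DMEM with 1% FBS) received compound, then TGF-beta at 500 pg/mL final, and were incubated 18 hours at 37 degrees C. Viability was read by CellTiter-Glo luminescence. Media-only wells were set as complete cell-killing and DMSO as no toxicity.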
Hits are given with their value. The call rests on the fitted dose curve; in most records, active means well fitted curve in the direction sought with a large enough effect; inconclusive means small, poorly fitted or top-dose-only effect, or another doubt; inactive means no such curve, though single readings can be large; an effect the other way counts as inactive or inconclusive.

Results for C[C@H]1C[C@H](O)c2ccsc2S1(=O)=O ?
S2 tox: inactive; ATXN2 expr inh: inactive

What do the screens show for `COC(=O)NC(=C(Cl)Cl)S(=O)(=O)c1ccccc1`?
S2 tox: inconclusive; KB-V1 MDR tox: 18µM; ATXN2 expr inh: inconclusive; KB-3-1 cytotox: 16µM; TGFb SMAD3 inh: inconclusive; HepG2 tox: inactive

Results for O=C(Nc1cc(Cl)cc(Cl)c1)c1ccc(F)c(S(=O)(=O)NC2CCCC2)c1 ?
TGFb SMAD3 inh: inconclusive; HepG2 tox: inactive

Results for CCCCOc1ncnc2c1[nH]c1ccc(F)cc12 ?
S2 tox: inactive; KB-V1 MDR tox: 6.5µM; ATXN2 expr inh: inactive; KB-3-1 cytotox: 18µM; TGFb SMAD3 inh: inactive; HepG2 tox: inactive

Results for COc1cc(O)sc1C=Nc1ccc(Cl)cc1Cl ?
S2 tox: inactive; KB-V1 MDR tox: 21µM; KB-3-1 cytotox: inactive; TGFb SMAD3 inh: inactive; HepG2 tox: inactive

Results for CC[n+]1c2ccccc2cc2ccccc21 ?
KB-V1 MDR tox: inactive; KB-3-1 cytotox: inconclusive; TGFb SMAD3 inh: inactive; HepG2 tox: inactive

How did Cc1cc2n(n1)CCCN2C(=O)Nc1ccccc1C(F)(F)F do in these assays?
S2 tox: inactive; KB-V1 MDR tox: inactive; ATXN2 expr inh: inactive; KB-3-1 cytotox: inactive; TGFb SMAD3 inh: inactive; HepG2 tox: inactive

Results for COc1ccccc1CNc1nc(-c2ccco2)nn1C(=O)c1cc(OC)c(OC)c(OC)c1 ?
S2 tox: inactive; KB-V1 MDR tox: inactive; ATXN2 expr inh: inactive; KB-3-1 cytotox: inactive; TGFb SMAD3 inh: inactive; HepG2 tox: inactive

What do the screens show for `CCOC(=O)COc1cccc2c(=O)n(CC(=O)NCc3ccccc3)ccc12`?
S2 tox: inconclusive; KB-V1 MDR tox: 1.64µM; KB-3-1 cytotox: 0.92µM; TGFb SMAD3 inh: inactive; HepG2 tox: inactive

Results for CCOC(=O)[C@]12Cc3c(cc(OC)c(OC)c3OC)[C@H]1N(Cc1ccccc1)C(=O)c1cc(OC)ccc12 ?
S2 tox: 11µM; KB-V1 MDR tox: inconclusive; ATXN2 expr inh: 20µM; KB-3-1 cytotox: 4.6µM

How did COc1ccc2c(c1)cc1c(=O)n(CC(=O)NC(C)C)nc(C)n12 do in these assays?
S2 tox: inactive; KB-V1 MDR tox: inconclusive; ATXN2 expr inh: inactive; KB-3-1 cytotox: inactive; TGFb SMAD3 inh: inactive; HepG2 tox: inactive

What do the screens show for `CC1CCCCN1C(=O)c1cc(-c2ccc(Cl)c(Cl)c2)on1` (stereo not given)?
S2 tox: inactive; KB-V1 MDR tox: 18.4µM; ATXN2 expr inh: inactive; KB-3-1 cytotox: inactive; TGFb SMAD3 inh: inactive; HepG2 tox: inactive

Results for O=C(CNC(=O)c1ccccc1F)NCCN1C(=O)S/C(=C\c2ccccc2Cl)C1=O ?
S2 tox: inactive; KB-V1 MDR tox: inconclusive; ATXN2 expr inh: inactive; KB-3-1 cytotox: inactive; TGFb SMAD3 inh: inconclusive; HepG2 tox: inactive

What do the screens show for `Cc1c(Cl)c(=O)oc2cc(OC(C)C)ccc12`?
S2 tox: inconclusive; KB-V1 MDR tox: 20.6µM; ATXN2 expr inh: inactive; KB-3-1 cytotox: inactive; TGFb SMAD3 inh: inactive; HepG2 tox: inactive

Results for COc1ccccc1-c1csc(C(O)c2ccc(F)c(F)c2)n1 (stereo not given) ?
S2 tox: inactive; KB-V1 MDR tox: inactive; ATXN2 expr inh: inactive; KB-3-1 cytotox: inactive; TGFb SMAD3 inh: inactive; HepG2 tox: inactive

What do the screens show for `Cc1ccc(NC(=O)CSc2n[nH]c(-c3ccc(F)cc3)n2)cc1F`?
TGFb SMAD3 inh: 11.2µM; HepG2 tox: inactive

How did COc1ccc(S(=O)(=O)N2CCCC2CNC(=O)C(=O)Nc2ccc(F)cc2)cc1 (stereo not given) do in these assays?
S2 tox: inactive; KB-V1 MDR tox: inactive; ATXN2 expr inh: inactive; KB-3-1 cytotox: inactive; TGFb SMAD3 inh: inactive; HepG2 tox: inactive

Source: PubChem
